Measurements published in PubChem BioAssay (NCI).
About 83,000 compounds went through this panel and 20% of them were active in at least one assay; those are over-represented in the sample as a whole.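 Method: cells in 96-well plates; compound added at one concentration; 48 h incubation; percent growth measured; values under 10 scored active.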 Values without a mark were called inactive. The source made the active and inactive calls.

How the values were obtained:
Assay in all cases: NCI-60 one-dose screen, 48 h (100 = growth as untreated, 0 = no growth, -100 = all killed)
Conditions in all cases: 10 µM unless noted
[1] = system: NCI-H23 lung
[2] = system: NCI-H226 lung
[3] = system: NCI-H322M lung
[4] = system: HOP-62 NSCLC
[5] = system: NCI-H460 lung
[6] = system: HOP-92 NSCLC
[7] = system: NCI-H522 lung
[8] = system: A549/ATCC NSCLC
[9] = system: 786-0 renal
[10] = system: COLO 205 colon

Row | Structure (SMILES) | growth [1] | growth [2] | growth [3] | growth [4] | growth [5] | growth [6] | growth [7] | growth [8] | growth [9] | growth [10]
1 | O=C(/C=C/c1ccc([N+](=O)[O-])cc1)c1cccc(Nc2nc(Nc3ccccc3)nc(Nc3ccccc3)n2)c1 | 60.9% | 82.6% | 75.9% | 69.2% | 81.1% | -2.76% (active) | 78.7% | 72.7% | 70.5% | 65.1%
2 | COc1cccc(C2C3=C(COC3=O)N(CCO)c3cc4c(cc32)OCCO4)c1 (stereo not given) | 12.5% | 38.3% | 39% | 23.4% | 5.46% (active) | 27.6% | -14.6% (active) | 24.6% | 19.3% | -68% (active)
3 | CSc1nn2c(-c3cc4cc(Br)ccc4oc3=O)ccnc2c1C#N | 95.3% | 99.3% | 102% | 97.9% | 104% | 105% | 92.8% | 107% | 101% | 119%
4 | O=C(O)/C=C\C(=O)Nc1ccc2c(c1)Cc1cc(F)ccc1-2 | 95.9% | 98.3% | 99.7% | 87.9% | 110% | 97.5% | 90.9% | 106% | 99.7% | 105%
5 | C#Cc1c(I)n(C2OC(CO[Si](C)(C)C(C)(C)C)C3OC(C)(C)OC32)c(=O)[nH]c1=O (stereo not given) | 85.7% | 98.1% | 113% | 97% | 114% | -80.9% (active) | 101% | 92.6% | 93.9% | -88.2% (active)
6 | CCOC(=O)c1c(C)nc2c(c1N)C(=O)C(=O)N2CCc1ccc(OC)c(OC)c1 | 67% | 74% | 109% | 58.9% | 88.2% | 81.8% | 31.9% | 66% | 82.9% | 99.3%
7 | CC(=O)OCC(=O)O[C@@H]1C[C@]2(C(C)C)O[C@@]1(C)[C@@H]1CC[C@@H](C)[C@H]1[C@@H]2OC(=O)/C=C/c1ccccc1 | 89.7% | 68.4% | 84.8% | 86.7% | 90.2% | 67.4% | 78.1% | 71.7% | 66.3% | 97.5%
8 | CCCc1cc(CCC)n2nc(N)nc2n1 | 103% | 94.8% | 97.9% | 97.5% | 110% | 106% | 109% | 112% | 97.1% | 103%
9 | Cc1c(Cl)cccc1NC(=O)c1sc2nc3c(cc2c1N)CCCC3 | 58.9% | 69.3% | 74.2% | 25.2% | 12.9% | 25.6% | 4.4% (active) | 39.1% | 29.8% | 22.1%
10 | CN(C)CCOc1nc2c3cc([N+](=O)[O-])ccc3nn2c2ccccc12 | 36.7% | 65.3% | 59.6% | 30.2% | 4.99% (active) | 57.3% | 46.2% | 12.7% | 22.7% | 33.9%
11 | N=C(N)c1ccc(-c2ccc(-c3ccccc3)s2)nc1 | 94.1% | 92.8% | 80.4% | 88.8% | 23.1% | 70.2% | 83.9% | 83.8% | 91.3% | -6.33% (active)
12 | Cc1nc2ccccc2c(/C=C/c2ccc(Cl)cc2)c1C(=O)/C=C/c1ccccc1 | 22.2% | 40.2% | 41.2% | -36.7% (active) | -33% (active) | 41.4% | -13.3% (active) | 21.2% | 7.29% (active) | -5.72% (active)
13 | CC(C)n1cc(C2=C(c3cccc4ccccc34)C(=O)NC2=O)c2cc(Br)ccc21 | 49% | 37.8% | 87.5% | 78.5% | 67.5% | 158% | 79.9% | 60.5% | 54.9% | 62.2%
14 | CCN(CC)CCCNC(=O)c1c2c(n3ccccc13)C(=O)c1ncccc1C2=O | -38.7% (active) | -34.9% (active) | -49% (active) | -69% (active) | -44.4% (active) | -47.1% (active) | -79% (active) | -65.3% (active) | 3.22% (active) | -95.6% (active)
15 | O=C1c2c(c3c4cccnc4[nH]c3c3ccc4ccccc4c23)C(=O)N1O | 35.5% | 72.3% | 77.8% | 55.8% | 32.4% | 81.7% | 19.9% | 83.6% | 68.5% | 57.6%
16 | CCN=c1sc2c(n1NC(=O)c1cc3ccc1CCc1ccc(cc1)CC3)C(=O)c1ccccc1C2=O | -32.1% (active) | 73% | 80.5% | -58.6% (active) | 9.62% (active) | -9.79% (active) | -34.8% (active) | -38.8% (active) | -90.4% (active) | 42.6%
17 | COc1ccc(C2=C/C(=C\c3ccccc3O)C(=O)N2Cc2ccccc2)cc1 | 85.9% | 94.9% | 77.8% | 89.7% | 90% | 64.6% | 51.3% | 74% | 90% | 102%
18 | COCCNC(=O)Cc1cc(-c2ccc(Cl)cc2)n(-c2ccccc2)c1C | 73.6% | 89.8% | 95.4% | 2.89% (active) | 94% | 78.8% | 58.8% | 82.1% | 88.7% | 96.3%
19 | Cc1ccc(-c2nnc(SCc3nc(N)nc(Nc4ccccc4F)n3)n2-c2ccccc2)cc1 | 101% | 80.4% | 93.5% | 94.6% | 95.8% | 67.3% | 81.5% | 88.7% | 95.7% | 101%
20 | COc1cc2c(c(OC)c1OC)C(=O)CC(c1cccc(C(=O)Nc3ccc(Br)cc3)c1)O2 (stereo not given) | 60.3% | 37.6% | 59.9% | 86% | 78.8% | -8.2% (active) | 48.5% | 78.8% | 71.8% | 81.7%
21 | COc1ccc(S(=O)(=O)Oc2ccc(-c3sc4cc(OS(=O)(=O)c5ccc(OC)cc5)ccc4c3C(=O)c3ccc(OCCN4CCCCC4)cc3)cc2)cc1 | 104% | 104% | 98.5% | 95.8% | 105% | 108% | 91.4% | 88.2% | 93% | 109%
22 | CC(=O)O[C@H]1CC[C@@]2(C)C(=CC[C@@H]3[C@@H]2CC[C@]2(C)C(Cl)=C(c4nc5ccc(Cl)cn5c4NC(C)(C)C)C[C@@H]32)C1 | 88.1% | 92.3% | 96.1% | 90.8% | 99.9% | 15.6% | 86.8% | 89.5% | 85% | 103%
23 | CCN(CC)c1ccc(/C=N/NC(=O)c2ccccc2Nc2ccnc(C(F)(F)F)c2)c(O)c1 | 40.4% | 8.93% (active) | 39.7% | 28% | 4.43% (active) | 19.9% | 42.9% | 35.8% | 16.6% | 25.7%
24 | CC1(C)C2=C(C(=O)N1Cc1ccccc1)C(c1ccco1)N(C(=O)C1CCC1)CCN2 (stereo not given) | 95.8% | 116% | 107% | 103% | 106% | 115% | 93.8% | 75.8% | 99.5% | 112%
